# BaF3 parental – parental Ba/F3 viability inhibition as JAK2V617F counter-screen | CellTiter-Glo ATP luminescence | inhibition, % at 5.6 µM | hit rate 1.1% among 220,000 | AID 1486;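 active means inhibition above a per-campaign cutoff, the mean inhibition of all tested compounds plus 3 SD, cut at about 27% in these data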;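 further: 0% = DMSO wells and 100% = JAK Inhibitor I control wells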
# Ba/F3 V617F tox – lowers viability of Ba/F3 cells expressing EpoR and JAK2V617F. ATP luminescence. hit rate 1.1% among 220,000. inhibition, % at 5.6 µM. AID 1446;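 active means inhibition above the campaign mean plus 3 SD over all tested compounds, cut at about 24% in these data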;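 further: cytokine-independent growth of Ba/F3 cells driven by EpoR plus mutant JAK2; 0% = DMSO-treated cells and 100% = JAK inhibitor I control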
# aSyn UTR inh – MLPCN primary screen, SNCA 5' untranslated region; alpha-synuclein 5'UTR reporter, inhibitor activity; inhibition, % (tested at 7.5 µM); hit rate 0.82% among 300,000; AID 1813; in the data active means inhibition above about 60%;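 further: H4 neuroglioblastoma cells stably carrying SNCA 5'UTR luciferase fusion; 0% = DMSO wells and 100% = positive control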
# APP transl inh – APP translation inhibition | SH-SY5Y APP 5'UTR-luciferase reporter, luminescence | inhibition, % at 2 µM | hit rate 0.82% among 190,000;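 active means inhibition above a set limit, derived from the sample mean plus 3 SD, cut at about 45% in these data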
# KLF5 inhibitor – suppresses KLF5 promoter-driven expression; DLD-1 KLF5 promoter-luciferase reporter, luminescence; inhibition, % at 5 µM; hit rate 0.23% among 290,000;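 active means inhibition above a per-plate limit of that plate's mean compound inhibition plus 3 SD, cut at about 60% in these data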;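 further: 0% = DMSO wells and 100% = LY294002 at 200 µM; higher means less KLF5 promoter-driven luciferase light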
# IEC-6 tox – kills IEC-6 intestinal cells in KLF5 counter-screen. IEC-6 cytotoxicity, luminescence viability. inhibition, % at 5 µM. hit rate 0.78% among 290,000. AID 1825; in the data active means inhibition above about 22%;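 further: 0% = plate median of test compound wells and 100% = cytotoxic reference compound wells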
# * marks the source's active call; other numbers are inactive results; ? = inconclusive; / = no result shown; ! = not confirmed by another sample. Rows were chosen to be rich in hits. Some 2.2% of all compounds tested hit in one or more screens of this group.
SMILES,BaF3 parental,Ba/F3 V617F tox,aSyn UTR inh,APP transl inh,KLF5 inhibitor,IEC-6 tox
O=C(Nc1ccc(NC(=O)c2ccccc2Cl)nc1)c1ccncc1,90*,-1,-15,-4,-30,1
CCSc1nnc(-c2ccc(OC)cc2)o1,-1,1,-186,-87,-71,2
N#C/C(=C\c1ccc(N2CCOCC2)o1)c1ccccc1,30*,5,-223,-28,-24,3
Cc1ccc(C(=O)Nc2ncc(C)s2)o1,8,3,-119,-30,-177,5
COc1cccc(N2C(=O)C3CCCN3C2=S)c1 (stereo unspecified),/,/,-22,/,-1,-4
CC1CN(C(=O)CCNS(=O)(=O)c2ccc(Br)cc2)CC(C)O1 (stereo unspecified),/,/,9,/,/,/
O=C(C(=O)N1CCN(c2cccc(Cl)c2)CC1)c1cn(CC(=O)N2CCOCC2)c2ccccc12,/,/,-3,/,-4,0
CN(C)C(CNc1ncccn1)c1ccccc1 (stereo unspecified),/,/,20,/,-11,0
Cc1cc(C(=O)Nc2cccc(C(=O)O)c2)c(C)o1,3,-2,-92,-12,-17,4
c1ccc(CN2CCC(Nc3nc(-c4cccs4)nc4ccccc34)CC2)cc1,5,4,62*,-13,-13,15
Cc1ccc(S(=O)(=O)N2CCC(C(=O)OCC(=O)NC3(C#N)CCCCC3)CC2)cc1C,/,/,-20,/,/,/
Cc1ccccc1C(=O)N1CC(=O)Nc2ccc(F)cc2C1c1ccccc1 (stereo unspecified),/,/,-3,/,-21,-2
O=C(CCc1ccccc1)Nc1ccccc1F,0,-3,-135,/,-122,-2
CCCCCc1ccc(OCCCC[n+]2cccc(C)c2)c(CCCCC)c1,95*,102*,23,14,26,21
FC(F)Oc1ccc(-n2cc(-c3ccc(Cl)cc3)[n+]3c2CCCCC3)cc1,62*,54*,-10,/,16,2
CC1CC(=O)NN=C1c1ccc(NCCO)c([N+](=O)[O-])c1 (stereo unspecified),9,6,76*,-2,-32,-2
Cn1c(=O)c2sccc2n2c(CCCC(=O)NCc3ccc(F)cc3)nnc12,/,/,22,/,5,4
COP(=O)(OC)c1nc(-c2cccc3ccccc23)oc1N1CCOCC1,28*,-1,15,-28,-23,5
CCOc1cccc(/C=N/NC(=O)c2cccnc2)c1O,/,/,18,/,94*,11
O=c1oc2ccc(Cl)cc2nc1/C=C(\O)c1cccs1,38*,36*,-108,/,-56,0
Cc1cccc(N(C)C(=O)c2cnn(-c3ccccc3)c2C)c1,/,/,-8,/,-26,-4
CC[C@H](C)C(=O)O[C@H]1CCC=C2C=C[C@H](C)[C@H](CC[C@@H]3C[C@@H](O)CC(=O)O3)[C@H]21,27*!,62*,40,5,16,3
CCOC(=O)N1CCN(S(=O)(=O)c2ccc(C(=O)NNc3nc4cc(C)cc(C)c4s3)cc2)CC1,5,2,66*,23,11,6
O=C(NCCc1ccccc1Cl)C1CCC(=O)N(CC2CCCCC2)C1 (stereo unspecified),/,/,4,/,-5,5
COc1cc(/C=N/Nc2nc(N3CCCC3)nc(N3CCCC3)n2)ccc1O,2,0,0,0,-8,3
SMILES,BaF3 parental,Ba/F3 V617F tox,aSyn UTR inh,APP transl inh,KLF5 inhibitor,IEC-6 tox
Cc1ccc(-n2ncc3c2CC(C)(C)CC3NC(=O)CCc2cccnc2)cc1 (stereo unspecified),/,/,3,/,-38,8
O=S(=O)(Nc1ccc(-c2nc3cccnc3s2)cc1)c1ccccc1F,3,2,-84,/,-34,10
CC1=NNC(=O)C1CCC(=O)N/N=C/C(Br)=C/c1ccccc1 (stereo unspecified),2,-1,-2,82*,20,2
CCCCCCCC(=O)Nc1ccc(C(=O)N/N=C/c2cccc([N+](=O)[O-])c2)cc1,2,0,76*,0,-18,-5
CCCC(=O)NC(c1ccc(N(C)C)cc1)c1c(O)ccc2ccccc12 (stereo unspecified),2,-2,-2,3,2,-8
O=C(Cn1ncc(Cl)c(Cl)c1=O)N1CCN(Cc2ccccc2)CC1,-3,1,-71,90*,-42,10
CC(C)(C)c1ccc(Oc2ccc(NC(=O)c3ccco3)cn2)cc1,72*,80*,-11,/,-32,13
Cc1cccc(-n2ncc3c(N4CCCC4)ncnc32)c1,9,6,29,-138,-122,2
O=C(NC1CCc2ccccc21)c1cc(COc2cncc(Cl)c2)on1 (stereo unspecified),/,/,-54,/,-63,0
CC1CCc2nc(NC(=O)c3ccco3)sc2C1 (stereo unspecified),4,1,88*,-39,-9,3
O=C1c2ccccc2S(=O)(=O)N1Cc1nc2ccccc2s1,4,2,112*,8,-9,6
COC1CCCN(Cc2c(C(=O)N3CCN(C4CCCCC4)CC3)nc3ccccn23)C1 (stereo unspecified),/,/,-3,/,-26,0
Cc1csc(NC(=O)CCc2c(C)nc3cc(-c4ccc(Cl)cc4)nn3c2C)n1,7,6,/,54*,-1,10
O=C(Nc1ccc(-c2nc3ccccc3[nH]2)cc1)C1CCCO1 (stereo unspecified),22,15,77*,-180,-43,10
COc1ccc(N(CC(=O)Nc2ccc(OC)cc2OC)S(=O)(=O)c2ccccc2)cc1,2,-6,-9,-21,-10,4
NC(CS(=O)O)C(=O)O (stereo unspecified),/,/,8,/,/,/
O=C(/C=C/c1cccs1)Nc1ccc(Br)cn1,71*,74*,-50,92*,23,81*
CC(C)(C)c1ccc(OCC(=O)N/N=C/c2cc(Br)ccc2OC(=O)c2ccco2)cc1,5,4,83*,-9,-10,5
N/C(=N\NS(=O)(=O)c1ccccc1C(F)(F)F)c1ccccn1,-2,-1,-2,/,-16,-8
Nc1c(C(=O)c2ccccc2)sc2snc(SCC(=O)c3ccccc3)c12,95*,-4,-37,-38,-30,4
C(=C\c1ccc2ccccc2n1)/c1ccccc1,2,0,67*,-176,-108,5
N#C/C(=C/c1ccc(N2CCCCCC2)o1)c1ccc(F)cc1,3,2,-111,-13,1,1
CC(=O)Nc1ccc(N/C(=N\S(=O)(=O)c2ccccc2)c2ccccc2)cc1,/,/,3,/,-37,0
CC(NC(=O)Nc1nnc(C(F)(F)F)s1)(C(F)(F)F)C(F)(F)F,40*,37*,47,1,45,20
CCOc1ccc(OCc2cccc(C(=O)N/N=C/c3cccnc3)c2)cc1,10,1,87*,-20,52,-1
Cc1cc(C)c2[nH]c(=O)c(CN(CC3CCCO3)C(=S)Nc3ccccc3)cc2c1 (stereo unspecified),5,2,8,/,-4,-4
COc1cc(/C=N/NC(=O)c2nc(-c3ccccc3)n(-c3ccccc3)n2)ccc1O,3,-1,39,12,-17,2
Cc1ccc(C(=O)N/C(=C\c2ccc(-c3ccc(Cl)cc3)o2)C(=O)NCCCN(C)C)cc1,104*,16,?,2,-23,44*
CC1CCN(c2ccc([N+](=O)[O-])cc2C(=O)O)CC1,4,-1,21,-15,-38,-3
Cc1onc(-c2ccccc2Cl)c1C(=O)N(C)C1CCCCC1,62*,67*,9,5,-1,2

# Compound activity deposited in PubChem by several laboratories.
